Compounds without any hit were thinned out: in the full panel of roughly 83,000, 20% have a hit.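 Growth was measured after 48 h exposure to one concentration of compound in 96-well plates. Values under 10 count as active.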 A number with no mark means an inactive call. Activity calls are given as the source filed them.
system: NCI-H460 lung; experiment: NCI-60 one-dose screen, 48 h (100 = growth as untreated, 0 = no growth, -100 = all killed); settings: 10 µM unless noted

| Compound | growth |
| --- | --- |
| COc1cc(C=O)ccc1OC1OC(COC(C)=O)C(OC(C)=O)C(OC(C)=O)C1OC(C)=O (configuration not stated) | 104% |
| CC1=CCC(OC(=O)C(C)(O)CCC(O)(C(=O)OC2(C)C=CC(O)(C(C)C)CC2)C(C)C)(C(C)C)CC1 (configuration not stated) | 111% |
| CC(=O)Nc1cccc(-c2ccc3c(c2)NC(=O)/C3=C\c2ccc[nH]2)c1 | 21.6% |
| CC(C)(C)c1ccc(NS(=O)(=O)c2ccc3nc(NC(=O)c4cnccn4)[nH]c3c2)cc1 | 6.16% (active) |
| CC(C)(C)c1cc(/C=N/NC(=O)c2ccccc2NC(=O)c2cccs2)c(O)c(C(C)(C)C)c1 | -11% (active) |
| C#CCNC(=O)[C@H](Cc1ccccc1)NC(=O)[C@]12CC[C@@H](C(=C)C)[C@@H]1[C@H]1CC[C@@H]3[C@@]4(C)CCC(=O)C(C)(C)[C@@H]4CC[C@@]3(C)[C@]1(C)CC2 | 66.7% |
| CCCCCCNC(=O)Oc1ccc(/C(=C(\C)c2ccccc2)c2ccc(OCCCN(C)C)cc2)cc1 | 39.1% |
| CC(=O)Nc1ccc(-c2ccc3c(c2)NC(=O)/C3=C\c2ccc[nH]2)cc1 | 50.1% |
| CCCCOc1ccc(/C=N/Nc2cc(C)nc3ccc(Br)cc23)cc1 | -34.6% (active) |
| COc1cc(/C(C)=C(\c2ccc(Cl)cc2)c2ccc(OCCN(C)C)cc2)ccc1F | 7.61% (active) |
| O=C(/C=C/c1ccc(Cl)cc1)c1ccc(NC(=O)N2CCN(c3cc4c(cc3F)c(=O)c(C(=O)O)cn4C3CC3)CC2)cc1 | 87.8% |
| O=C(c1nc2ccccc2[nH]1)C1C(c2ccc(Cl)cc2)C2CC3CCCC[C@H]3N2[C@@]12C(=O)Nc1cc(Cl)ccc12 (some centres not stated) | 23.1% |

From PubChem BioAssay (NCI)
